Reference: paper PMC11006913

Assays:
Assay in all cases: PBM; 200 nM protein, PBS
Settings in all cases: dsDNA, one strand shown
[1] = biological target: HESX1 (Homo sapiens, UniProt Q9UBX0 95-180, R165K)
[2] = biological target: SHOX (Homo sapiens, UniProt O15266 103-189)
[3] = biological target: ALX4 (Homo sapiens, UniProt Q9H161 200-286, Q225E)
[4] = biological target: HESX1 (Homo sapiens, UniProt Q9UBX0 95-180)
[5] = biological target: MSX2 (Homo sapiens, UniProt P35548 130-214, R199I)
[6] = biological target: ALX1 (Homo sapiens, UniProt Q15699 118-204, L144V)
Chain of ALX1 (Homo sapiens, UniProt Q15699 118-204, L144V) (Q15699 118-204 L144V): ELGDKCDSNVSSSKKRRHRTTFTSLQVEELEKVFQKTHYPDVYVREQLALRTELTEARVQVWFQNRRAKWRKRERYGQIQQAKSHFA

[7] = biological target: ALX3 (Homo sapiens, UniProt O95076 139-225, N203Q)
Chain of ALX3 (Homo sapiens, UniProt O95076 139-225, N203Q) (O95076 139-225 N203Q): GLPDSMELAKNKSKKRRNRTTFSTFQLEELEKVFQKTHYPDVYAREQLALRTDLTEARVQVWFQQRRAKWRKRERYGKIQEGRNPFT

[8] = biological target: SHOX (Homo sapiens, UniProt O15266 103-189, R173C)
Chain of SHOX (Homo sapiens, UniProt O15266 103-189, R173C) (O15266 103-189 R173C): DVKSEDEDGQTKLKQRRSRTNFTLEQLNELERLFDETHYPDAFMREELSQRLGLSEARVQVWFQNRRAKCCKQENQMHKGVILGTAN

[9] = biological target: ALX1 (Homo sapiens, UniProt Q15699 118-204, L144R)
Chain of ALX1 (Homo sapiens, UniProt Q15699 118-204, L144R) (Q15699 118-204 L144R): as the sequence (Q15699 118-204 L144V) above, with V27R counted along it

[10] = biological target: ALX3 (Homo sapiens, UniProt O95076 139-225)
Chain of ALX3 (Homo sapiens, UniProt O95076 139-225) (O95076 139-225): as the sequence (O95076 139-225 N203Q) above, with Q65N counted along it

[11] = biological target: PROP1 (Homo sapiens, UniProt O75360 56-141)
Chain of PROP1 (Homo sapiens, UniProt O75360 56-141) (O75360 56-141): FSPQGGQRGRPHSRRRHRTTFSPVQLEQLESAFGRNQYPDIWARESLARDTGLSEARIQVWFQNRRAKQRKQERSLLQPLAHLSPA

[12] = biological target: HESX1 (Homo sapiens, UniProt Q9UBX0 95-180, R109Q)
Chain of HESX1 (Homo sapiens, UniProt Q9UBX0 95-180, R109Q) (Q9UBX0 95-180 R109Q): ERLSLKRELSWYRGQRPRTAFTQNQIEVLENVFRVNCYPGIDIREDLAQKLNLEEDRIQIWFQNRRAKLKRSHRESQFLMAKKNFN

[13] = biological target: PROP1 (Homo sapiens, UniProt O75360 56-141, R99H)
Chain of PROP1 (Homo sapiens, UniProt O75360 56-141, R99H) (O75360 56-141 R99H): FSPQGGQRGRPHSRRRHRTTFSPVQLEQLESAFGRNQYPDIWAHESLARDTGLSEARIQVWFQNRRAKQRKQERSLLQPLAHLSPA

[14] = biological target: ALX3 (Homo sapiens, UniProt O95076 139-225, L168Q)
Chain of ALX3 (Homo sapiens, UniProt O95076 139-225, L168Q) (O95076 139-225 L168Q): as the sequence (O95076 139-225 N203Q) above, with L30Q, Q65N counted along it

[15] = biological target: HESX1 (Homo sapiens, UniProt Q9UBX0 95-180, P111T)
Chain of HESX1 (Homo sapiens, UniProt Q9UBX0 95-180, P111T) (Q9UBX0 95-180 P111T): as the sequence (Q9UBX0 95-180 R109Q) above, with Q15R, P17T counted along it

[16] = biological target: ALX3 (Homo sapiens, UniProt O95076 139-225, L168V)
Chain of ALX3 (Homo sapiens, UniProt O95076 139-225, L168V) (O95076 139-225 L168V): as the sequence (O95076 139-225 N203Q) above, with L30V, Q65N counted along it

[17] = biological target: PROP1 (Homo sapiens, UniProt O75360 56-141, F88S)
Chain of PROP1 (Homo sapiens, UniProt O75360 56-141, F88S) (O75360 56-141 F88S): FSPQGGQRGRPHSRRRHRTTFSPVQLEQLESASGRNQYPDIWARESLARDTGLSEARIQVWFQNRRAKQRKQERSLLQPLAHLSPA

[18] = biological target: HESX1 (Homo sapiens, UniProt Q9UBX0 95-180, F115L)
Chain of HESX1 (Homo sapiens, UniProt Q9UBX0 95-180, F115L) (Q9UBX0 95-180 F115L): as the sequence (Q9UBX0 95-180 R109Q) above, with Q15R, F21L counted along it

[19] = biological target: ALX1 (Homo sapiens, UniProt Q15699 118-204)
Chain of ALX1 (Homo sapiens, UniProt Q15699 118-204) (Q15699 118-204): as the sequence (Q15699 118-204 L144V) above, with V27L counted along it

[20] = biological target: ALX3 (Homo sapiens, UniProt O95076 139-225, N203S)
Chain of ALX3 (Homo sapiens, UniProt O95076 139-225, N203S) (O95076 139-225 N203S): as the sequence (O95076 139-225 N203Q) above, with Q65S counted along it

Chain of HESX1 (Homo sapiens, UniProt Q9UBX0 95-180, R165K) (Q9UBX0 95-180 R165K): as the sequence (Q9UBX0 95-180 R109Q) above, with Q15R, R71K counted along it
Chain of HESX1 (Homo sapiens, UniProt Q9UBX0 95-180) (Q9UBX0 95-180): as the sequence (Q9UBX0 95-180 R109Q) above, with Q15R counted along it
Chain of ALX4 (Q9H161 200-286 Q225E): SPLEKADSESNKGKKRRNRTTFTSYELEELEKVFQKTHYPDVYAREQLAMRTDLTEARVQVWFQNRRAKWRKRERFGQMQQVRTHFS
Chain of MSX2 (P35548 130-214 R199I): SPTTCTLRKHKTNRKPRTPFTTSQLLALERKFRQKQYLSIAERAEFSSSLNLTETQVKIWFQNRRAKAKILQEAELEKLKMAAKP
Chain of SHOX (Homo sapiens, UniProt O15266 103-189) (O15266 103-189): as the sequence (O15266 103-189 R173C) above, with C71R counted along it

Sequence	binding signal [1]	binding signal [2]	binding signal [3]	binding signal [4]	binding signal [5]	binding signal [6]	binding signal [7]	binding signal [8]	binding signal [9]	binding signal [10]	binding signal [11]	binding signal [12]	binding signal [13]	binding signal [14]	binding signal [15]	binding signal [16]	binding signal [17]	binding signal [18]	binding signal [19]	binding signal [20]
GTAATTAC	12.5 upbm affinity estimate (log intensity, higher = more binding, comparable within an allelic series)	12.4 upbm affinity estimate (log intensity, higher = more binding, comparable within an allelic series)	13.5 upbm affinity estimate (log intensity, higher = more binding, comparable within an allelic series)	12.6 upbm affinity estimate (log intensity, higher = more binding, comparable within an allelic series)	13.2 upbm affinity estimate (log intensity, higher = more binding, comparable within an allelic series)	12.1 upbm affinity estimate (log intensity, higher = more binding, comparable within an allelic series)	8.56 upbm affinity estimate (log intensity, higher = more binding, comparable within an allelic series)	9.86 upbm affinity estimate (log intensity, higher = more binding, comparable within an allelic series)	11.7 upbm affinity estimate (log intensity, higher = more binding, comparable within an allelic series)	12.7 upbm affinity estimate (log intensity, higher = more binding, comparable within an allelic series)	11.8 upbm affinity estimate (log intensity, higher = more binding, comparable within an allelic series)	9.11 upbm affinity estimate (log intensity, higher = more binding, comparable within an allelic series)	11.6 upbm affinity estimate (log intensity, higher = more binding, comparable within an allelic series)	10.7 upbm affinity estimate (log intensity, higher = more binding, comparable within an allelic series)	11 upbm affinity estimate (log intensity, higher = more binding, comparable within an allelic series)	10.2 upbm affinity estimate (log intensity, higher = more binding, comparable within an allelic series)	8.06 upbm affinity estimate (log intensity, higher = more binding, comparable within an allelic series)	7.87 upbm affinity estimate (log intensity, higher = more binding, comparable within an allelic series)	12.5 upbm affinity estimate (log intensity, higher = more binding, comparable within an allelic series)	8.69 upbm affinity estimate (log intensity, higher = more binding, comparable within an allelic series)
TAATTATA	12.8 upbm affinity estimate (log intensity, higher = more binding, comparable within an allelic series)	12.3 upbm affinity estimate (log intensity, higher = more binding, comparable within an allelic series)	13.9 upbm affinity estimate (log intensity, higher = more binding, comparable within an allelic series)	12.9 upbm affinity estimate (log intensity, higher = more binding, comparable within an allelic series)	13 upbm affinity estimate (log intensity, higher = more binding, comparable within an allelic series)	12 upbm affinity estimate (log intensity, higher = more binding, comparable within an allelic series)	8.6 upbm affinity estimate (log intensity, higher = more binding, comparable within an allelic series)	9.85 upbm affinity estimate (log intensity, higher = more binding, comparable within an allelic series)	11.6 upbm affinity estimate (log intensity, higher = more binding, comparable within an allelic series)	12.8 upbm affinity estimate (log intensity, higher = more binding, comparable within an allelic series)	11.7 upbm affinity estimate (log intensity, higher = more binding, comparable within an allelic series)	9.16 upbm affinity estimate (log intensity, higher = more binding, comparable within an allelic series)	11.7 upbm affinity estimate (log intensity, higher = more binding, comparable within an allelic series)	10.9 upbm affinity estimate (log intensity, higher = more binding, comparable within an allelic series)	11.5 upbm affinity estimate (log intensity, higher = more binding, comparable within an allelic series)	10.6 upbm affinity estimate (log intensity, higher = more binding, comparable within an allelic series)	8.03 upbm affinity estimate (log intensity, higher = more binding, comparable within an allelic series)	8.06 upbm affinity estimate (log intensity, higher = more binding, comparable within an allelic series)	12.7 upbm affinity estimate (log intensity, higher = more binding, comparable within an allelic series)	8.74 upbm affinity estimate (log intensity, higher = more binding, comparable within an allelic series)
AATTAATG	12.1 upbm affinity estimate (log intensity, higher = more binding, comparable within an allelic series)	11.8 upbm affinity estimate (log intensity, higher = more binding, comparable within an allelic series)	13.4 upbm affinity estimate (log intensity, higher = more binding, comparable within an allelic series)	12.1 upbm affinity estimate (log intensity, higher = more binding, comparable within an allelic series)	12.5 upbm affinity estimate (log intensity, higher = more binding, comparable within an allelic series)	11.9 upbm affinity estimate (log intensity, higher = more binding, comparable within an allelic series)	8.41 upbm affinity estimate (log intensity, higher = more binding, comparable within an allelic series)	9.48 upbm affinity estimate (log intensity, higher = more binding, comparable within an allelic series)	11.5 upbm affinity estimate (log intensity, higher = more binding, comparable within an allelic series)	12.6 upbm affinity estimate (log intensity, higher = more binding, comparable within an allelic series)	11.4 upbm affinity estimate (log intensity, higher = more binding, comparable within an allelic series)	9.35 upbm affinity estimate (log intensity, higher = more binding, comparable within an allelic series)	11.3 upbm affinity estimate (log intensity, higher = more binding, comparable within an allelic series)	10.7 upbm affinity estimate (log intensity, higher = more binding, comparable within an allelic series)	10.7 upbm affinity estimate (log intensity, higher = more binding, comparable within an allelic series)	10.3 upbm affinity estimate (log intensity, higher = more binding, comparable within an allelic series)	7.86 upbm affinity estimate (log intensity, higher = more binding, comparable within an allelic series)	7.83 upbm affinity estimate (log intensity, higher = more binding, comparable within an allelic series)	12.5 upbm affinity estimate (log intensity, higher = more binding, comparable within an allelic series)	8.55 upbm affinity estimate (log intensity, higher = more binding, comparable within an allelic series)
AATAATTA	13 upbm affinity estimate (log intensity, higher = more binding, comparable within an allelic series)	12.1 upbm affinity estimate (log intensity, higher = more binding, comparable within an allelic series)	13.7 upbm affinity estimate (log intensity, higher = more binding, comparable within an allelic series)	13 upbm affinity estimate (log intensity, higher = more binding, comparable within an allelic series)	13.1 upbm affinity estimate (log intensity, higher = more binding, comparable within an allelic series)	11.9 upbm affinity estimate (log intensity, higher = more binding, comparable within an allelic series)	8.63 upbm affinity estimate (log intensity, higher = more binding, comparable within an allelic series)	9.86 upbm affinity estimate (log intensity, higher = more binding, comparable within an allelic series)	11.7 upbm affinity estimate (log intensity, higher = more binding, comparable within an allelic series)	12.8 upbm affinity estimate (log intensity, higher = more binding, comparable within an allelic series)	11.8 upbm affinity estimate (log intensity, higher = more binding, comparable within an allelic series)	9.38 upbm affinity estimate (log intensity, higher = more binding, comparable within an allelic series)	11.6 upbm affinity estimate (log intensity, higher = more binding, comparable within an allelic series)	10.9 upbm affinity estimate (log intensity, higher = more binding, comparable within an allelic series)	11.5 upbm affinity estimate (log intensity, higher = more binding, comparable within an allelic series)	10.6 upbm affinity estimate (log intensity, higher = more binding, comparable within an allelic series)	7.89 upbm affinity estimate (log intensity, higher = more binding, comparable within an allelic series)	8.2 upbm affinity estimate (log intensity, higher = more binding, comparable within an allelic series)	12.5 upbm affinity estimate (log intensity, higher = more binding, comparable within an allelic series)	8.7 upbm affinity estimate (log intensity, higher = more binding, comparable within an allelic series)
